Assay outcomes from PubChem BioAssay.
Peg3 imprint – qHTS Assay for Compounds that Induce Erasure of Genomic Imprints. 0.02% of 110,000 active. mouse ES Peg3-LacZ reporter, beta-gal luminescence, 40 h. Potency, µM (series often up to 60.7 µM), without a hit: at the highest dose activity change, positive = activation, actives largely listed as activators
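Imprint erasure is scored as LacZ activity from the silenced maternal Peg3 allele in feeder-free female ES cells cultured 40 h with LIF. Luminescence is normalized to in-plate negative controls and fitted to the Hill equation.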
p53ts 39C tox – qHTS Screen for Compounds that Selectively Target Cancer Cells with p53 Mutations: Cytotoxicity of p53ts Cells at the Nonpermissive Temperature. H1299-p53A138V viability at 39C, ATP luminescence, 24 h. Potency, µM (highest dose often 46.1 µM), for inactives: top-dose activity change, negative = cell killing, actives largely listed as cytotoxic. 1.5% of 130,000 active. AID 902, 2007; further: on the % scale 0 is the no-effect control and ±100 the full control effect; nearly all actives have a fitted effect of over 55% in size
ERK AVP block – qHTS Assay for Inhibitors of the ERK Signaling Pathway using a Homogeneous Screening Assay; AID 995, 2007; 0.99% of 72,000 active; HEK293-V1b, vasopressin-stimulated pERK AlphaScreen; Potency, µM (series often up to 57.5 µM), for inactives: at the highest dose activity, negative = inhibition, actives largely listed as inhibitors; further: on the % scale 0 is the no-effect control and ±100 the full control effect; nearly all actives have a fitted effect of over 55% in size
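HEK293 cells stably expressing V1b receptor, preincubated 30 min at 37 °C with compound, then stimulated 5 min with 25 nM vasopressin. Phospho-ERK by AlphaScreen SureFire after 5 h RT; normalized to DMSO and vasopressin; AC50 by Hill fit.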
IkB signaling – IkB Signaling; ABC-DLBCL IkBa-CBG/CBR dual luciferase ratio, 4 h; response scale: scaled: untreated 0%, proteasome inhibitor 100%; Potency, µM (highest dose often 57.1 µM), inactives show at the top dose IkBa stabilization activation; 0.04% of 110,000 active; AID 445, 2006; active means well fitted curve in the direction sought with a large enough effect in the signal ratio, not every such curve was filed as active; inconclusive means small, poorly fitted or top-dose-only effect, or a change in a side signal; the % refers to the signal ratio;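 further: the direction sought is a rising ratio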
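In this assay, an IκBα–CBG68 fusion accumulates when IKK-driven degradation is blocked; native CBR normalizes for cell number. OCI-Ly3 cells were treated 4 h with compound and doxycycline, then green and red light read after Chroma-Glo addition.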
p53ts 32C tox – qHTS Screen for Compounds that Selectively Target Cancer Cells with p53 Mutations: Cytotoxicity of p53ts Cells at the Permissive Temperature | H1299-p53A138V at 32C, ATP luminescence viability, 24 h | Potency, µM (series often up to 46.1 µM), for the others: top-dose activity change, negative = cytotoxicity, most hits filed as cytotoxic | 0.93% of 130,000 active | AID 924, 2007;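 further: 0% = DMSO and -100% = full killing by reference compound; nearly all actives have a fitted effect of over 55% in size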
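ATP-content luminescence (ATPlite) read-out after 24 h compound exposure at 32C in H1299-p53A138V cells (600/well). Tested up to 46 uM. Normalized to DMSO (0%) and 100 uM tamoxifen (100% killing); Hill-fit AC50.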
An asterisk follows results filed as active; ? = inconclusive; . = no result shown; ! = not confirmed by another sample; [ ] = remark or other dose. A selection: hits, their analogues and other compounds. The true share with any hit is near 2.3%. Unless noted, the call rests on the fitted dose curve; in most records, active means well fitted curve in the direction sought with a large enough effect; inconclusive means small, poorly fitted or top-dose-only effect, or another doubt; inactive means no such curve, though single readings can be large; an effect the other way counts as inactive or inconclusive. Potency means the concentration at half of the fitted maximal effect.

SMILES | Peg3 imprint | p53ts 39C tox | ERK AVP block | IkB signaling | p53ts 32C tox
COC(=O)[C@]1(C)CC[C@@]2(C)CC[C@@]3(C)C4=CC=C5C(=CC(=O)C(O)=C5C)[C@@]4(C)CC[C@@]3(C)C2C1 (stereo partly drawn) | -45% | 13µM* | -19% | . | 10µM*
O=C1CC(N2CCC(n3c(=O)[nH]c4ccccc43)CC2)C(=O)N1c1ccc(F)cc1 (stereo not drawn) | -6% | 8% | 11% | 5% | 4%
Cc1nc2cc(C(F)(F)F)ccc2n1C1CCN(Cc2nnnn2Cc2cccs2)CC1 | -14% | -7% | -1% | 3% | -3%
O=C(Cn1c(=O)n(Cc2ccccc2)c(=O)c2sc3ccccc3c21)NCc1ccccc1Cl | 13%[10.9 µM] | 32µM* | . | 0% | 13µM*
O[N+]1=CC=CCC1=S.On1ccccc1=S.[Zn] | -31% | 4µM* | ? | . | 0.79µM*
[Cd+2].[Cl-].[Cl-] | -22% | 1.3µM* | -9% | 4µM* | .
COC(=O)C1CN(C#N)N(c2ccc(Cl)cc2)C12c1ccccc1-c1ccccc12 (stereo not drawn) | . | 11µM* | . | . | 4µM*
C[C@@H]1O[C@@H](O[C@H]2C[C@@H](O)[C@]3(CO)[C@@H]4[C@@H](O)C[C@]5(C)[C@H]([C@@H]6COC(=O)C6)CC[C@@]5(O)[C@H]4CC[C@@]3(O)C2)[C@H](O)[C@H](O)[C@@H]1O | . | ? | 4% | -5% | ?
CCOc1ccc2nc(NC(=O)c3cccn(Cc4ccc(C)cc4)c3=O)sc2c1 | 9%[10.9 µM] | 1% | . | -2% | 0%
CN(C)[C@@H]1C(=O)C(C(N)=O)=C(O)[C@]2(O)C(=O)C3=C(O)c4c(O)cccc4[C@@](C)(O)[C@@H]3C[C@@H]12 | . | . | . | 2%[11.4 µM] | .
[CH3][Hg][Cl] | -46% | 16µM* | -3% | ? | 9%[1.84 µM]
Cc1nc2c(=O)n(C)c(=O)nc-2n(C)n1 | . | 2µM* | . | . | 1.1µM*
